Laboratory results reported in PubChem BioAssay AID624319 (Sanford-Burnham Center for Chemical Genomics, 2012).
The whole screen tested about 1,400 compounds, of which about 210 (15%) were called active. Only a sample is shown. Unmarked numbers belong to inactive results. No stated cut-off is given here; in the data, active means inhibition mostly above about 39% (no sharp cut-off); inactive means mostly below about 34%.

What follows are compounds tested against Sentrin-specific protease 8 (Homo sapiens) (UniProt Q96LD8) (assay: retest of SENP8 deneddylase blockers – biochemical, Nedd8 protein substrate, single concentration, confirmation (AID 624319)). Conditions: purified SENP8, Nedd8-AMC/pro-Nedd8 cleavage fluorescence, 30 min; at 25 µM; stronger effect = higher value.
Sequence of Sentrin-specific protease 8 (Homo sapiens) (Q96LD8 whole entry, looked up): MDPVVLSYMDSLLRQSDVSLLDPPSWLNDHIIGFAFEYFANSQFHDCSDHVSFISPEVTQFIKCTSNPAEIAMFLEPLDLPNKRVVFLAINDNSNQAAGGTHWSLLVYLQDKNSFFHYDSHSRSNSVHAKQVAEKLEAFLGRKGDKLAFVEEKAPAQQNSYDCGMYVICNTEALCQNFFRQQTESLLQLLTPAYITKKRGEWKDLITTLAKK

Compound	inhibition
COc1ccc(Br)cc1/C=N/Nc1ccc(S(=O)(=O)Nc2ccccc2C(=O)O)cc1[N+](=O)[O-]	21.5%
Cc1ccc(C(=O)N/N=C\c2cc(Br)c(Br)o2)cn1	6.43%
CCOCCCn1c(NN)nc2ccccc2c1=O	0.12%
COC(=O)C1=C(C(=O)c2ccc(C)cc2)C(c2ccccc2)n2nnnc2N1 (stereo not drawn)	18.1%
Cc1ccc(NS(=O)(=O)c2ccc(N/N=C/c3ccccc3OCC(=O)O)c([N+](=O)[O-])c2)c(C)c1	29.4%
CN1CCc2ccccc2C1Cc1ccccc1NC(=O)c1sc2ccccc2c1Cl (stereo not drawn)	0.2%
O=C1Nc2ccc([N+](=O)[O-])cc2C1=Nc1cccc(CO)c1	76.8% (active)
CC/C(=N/Nc1ccccc1)c1cnnc(SC)n1	16.1%
CC1CCN(c2ccc([N+](=O)[O-])c(SCCO)c2)CC1	19.1%
CCOc1ccc(NCCC(=O)c2ccc3c(c2)OCO3)cc1	23.6%
CCC(C)[C@H](NC(=O)N1c2ccccc2NC(=O)[C@@H]1C(C)C)C(=O)N[C@@H](Cc1ccccc1)C(=O)O (stereo partly drawn)	7.29%
COC(=O)Cn1c2ccc(C)cc2c2nc(C)sc21	14.2%
CC1(C)Cc2cccc(OCC(=O)Nc3nccs3)c2O1	2.41%
O=C(c1cccc(F)c1)N1CCN(c2ccc([N+](=O)[O-])c3cccnc23)CC1	16.9%
CCOC(=O)C(CC)Sc1ncnc2c1nnn2-c1ccc(F)cc1 (stereo not drawn)	14.5%
CCOC(=O)CNC(=O)N1c2ccccc2Sc2ccccc21	16.6%
NN=C(NN=Cc1ccccc1)c1ccccc1	43.8% (active)
CN(c1ccc(C(=O)N2CCc3ccccc3C2)cc1)S(C)(=O)=O	42.8% (active)
COc1ccc(S(=O)(=O)Nc2ccc3cn[nH]c3c2)cc1[N+](=O)[O-]	14.1%
COc1cc(C(=S)N2CCOCC2)cc(OC)c1OC(=O)c1cc([N+](=O)[O-])cc([N+](=O)[O-])c1	26.8%
CC(=O)N1CCN(S(=O)(=O)c2cccc(C(=O)NC3CCC(C)CC3)c2)CC1 (stereo not drawn)	3.29%
O=C(Nc1cc2c3c(c1)C1CCCC1CN3CC1CCCC21)c1ccc([N+](=O)[O-])cc1 (stereo not drawn)	24.6%
CCOC(=O)C1CCCN(C(=O)c2ccc(C)c(F)c2)CC1 (stereo not drawn)	10.1%
COc1cccc(N(CC(=O)NCCSc2ccccn2)S(C)(=O)=O)c1	3.26%
CC(C)Cc1nnc(NC(=O)CCC(=O)Nc2ccc3cn[nH]c3c2)s1	2.31%
O=C(COc1ccccc1)N1CCc2ccccc2C1	44.4% (active)

Compound	inhibition
O=C1CC(c2ccccc2)=NN1c1ccc([N+](=O)[O-])cc1	46.5% (active)
Cc1[nH][nH]c(=O)c1C(c1ccc(-c2ccc(Cl)cc2)o1)c1c(C)[nH][nH]c1=O	49.8% (active)
O=c1[nH]c2ccccc2s1	1.69%
CCN1CCC2(CC1)N=C(c1ccc(F)cc1)C(=S)N2C(=O)c1ccc(C)cc1	54.5% (active)
O=[N+]([O-])c1ccc(N2CCSCC2)cc1O	22.9%
Cc1ccc(C(=O)c2ccc(N3CCN(C)CC3)c([N+](=O)[O-])c2)cc1	14.5%
CC1(C)C2CCC1(C)C(OC(=O)c1ccc(O)cc1)C2 (stereo not drawn)	18.1%
CCOc1ccc(C(c2c(C)[nH][nH]c2=O)c2c(C)[nH][nH]c2=O)cc1OCC	2.47%
COC(=O)CCCC1=CC2=CC(=O)C(C)(OC(=O)c3cccs3)C(=O)C2=CN1CC(C)C (stereo not drawn)	52.7% (active)
O=C(Nc1ccc(C(=O)O)c(O)c1)c1ccccc1	0.26%
Cc1cccc(OCC(=O)NC(=S)Nc2ccccc2N2CCOCC2)c1	13%
CCCC1CCC(=NNC(=S)NCCc2ccccc2)CC1 (stereo not drawn)	5.71%
CCOc1cc(NC(=O)c2ccccc2C(=O)O)c(OCC)cc1NC(=O)c1ccccc1F	-3.99%
CCCCNCCS(=O)(=O)NCc1ccccc1	26.8%
CCc1ccc(-c2nnn(Cc3nn[nH]n3)n2)cc1	10.7%
CCc1cccc(C)c1NC(=O)COC(=O)CC1CCCC1	29.1%
COc1ccc(C(=O)c2c3ccc([N+](=O)[O-])cc3[n+]([O-])n2CCCN)cc1	70.5% (active)
Nn1cnnc1N/N=C/c1cc([N+](=O)[O-])c(Cl)cc1Cl	16.6%
Cc1ccccc1NCC(=O)N/N=C\c1ccc([N+](=O)[O-])s1	31.1%
COc1ccc(-c2nnco2)cc1OC	14.3%
Cc1ccc(C(=O)N/C(=C/c2ccc(-c3cccc([N+](=O)[O-])c3)o2)C(=O)NCCCN(C)C)cc1	17.4%
COc1ccc(-c2[nH][nH]c(=O)c2NC(=O)c2ccc([N+](=O)[O-])cc2)cc1	34.5%
O=C(c1ccccc1)N1CCN(c2ccc([N+](=O)[O-])c(NCc3ccco3)c2)CC1	14.3%
Nc1ccc2nc3c(=O)[nH]c(=S)[nH]c3nc2c1	26.8%
O=[N+]([O-])c1ccccc1NCc1ccccc1Cl	20.6%
O=C(COC(=O)c1ccc([N+](=O)[O-])o1)NC12CC3CC(CC(C3)C1)C2	81.4% (active)

Compound	inhibition
CCOC(=O)c1ccc(N2C(=O)CC(N(C)Cc3ccccc3)C2=O)cc1 (stereo not drawn)	18.6%
O=c1[nH]n2c(=O)c3c([nH]c2c1N=Nc1ccccc1)CCC3	25.4%
CCCCCCCCCCCCCCCC(=O)OC/C=C(C)/C=C/C=C(C)/C=C/C1=C(C)CCCC1(C)C	4.1%
CCOC(=O)/C(=N\Nc1ccccc1[N+](=O)[O-])c1csc(Nc2ccccc2)n1	15%
CCc1ccccc1NC1c2ccccc2C(=O)N1c1cccnc1 (stereo not drawn)	12.2%
c1coc(-c2nc3nc4ccccc4n3nc2-c2ccco2)c1	20.6%
CC(C)CC(=O)N=C1SC2CS(=O)(=O)CC2N1CCc1ccccc1 (stereo not drawn)	-0.28%
Cc1sc2ccccc2c1CNC[C@H]1O[C@@H](n2ccc(=O)[nH]c2=O)[C@H](O)[C@@H]1O	8.62%
O=[N+]([O-])c1ccc(C=Nc2ccc(Cl)cc2Cl)s1	14.4%
Cc1nc(SCC(=O)c2ccccc2)c([N+](=O)[O-])[nH]1	10.2%
CN1CCN(S(=O)(=O)c2ccc(N3CCN(c4ccccc4O)CC3)c([N+](=O)[O-])c2)CC1	29.3%
O=C(NC(=S)N1CCCCC1c1cccnc1)c1ccccc1 (stereo not drawn)	8.53%
O=C(NCCCN1CCN(c2ccc(F)cc2)CC1)Nc1ccc([N+](=O)[O-])cc1	31.9%
Cc1cc(C)c(/C=C2\C(=O)Nc3ccccc32)[nH]1	11.5%
CN1C(=O)/C(=C/C=C2\SCCN2C)OC1=S	29.4%
Oc1ccc(N=Cc2sc3ccccc3c2Cl)cc1	11.3%
CC(C)[C@H](NC(=O)N1CC(=O)Nc2ccccc21)C(=O)N[C@@H](Cc1c[nH]c2ccccc12)C(=O)O	15%
Cn1c2ccc(F)cc2c2nnc(NN)nc21	-8.09%
O=C(OCC(=O)N1CCN(c2ccccc2)CC1)c1ccc([N+](=O)[O-])s1	57% (active)
CCN(CC)C(=O)CCC(=O)Nc1ccc(C(=O)OC)cc1	8%
O=P(O)(CP(=O)(c1ccccc1)c1ccccc1)c1ccccc1O	13.6%
O=C(Cc1ccccc1)NC(=S)Nc1ccc(N2CCCCC2)cc1	11.4%
Cc1cc(C)nc(N/N=C/c2ccc([N+](=O)[O-])o2)n1	22.3%
CCc1ccccc1NC(=O)[C@@H]1CCC(=O)N1C1OC(=O)c2c1ccc(OC)c2OC (stereo partly drawn)	13.7%
CCN=C1SC(CC(=O)Nc2ccc(C)cc2)C(=O)N1CC (stereo not drawn)	12.9%
Cc1cc([N+](=O)[O-])c(NC2CCCCC2)c([N+](=O)[O-])c1	11%
